# Measured values as given in PubChem BioAssay (NCATS).
# Inconclusive results are not listed. Where a call stands in place of a potency, no number is given. Active and inactive are the calls of the source. Unless noted, calls follow the shape of the dose curve; as a rule, active = well fitted curve in the direction sought with a large enough effect; inconclusive = small, poorly fitted or top-dose-only effect, or another doubt; inactive = no such curve, though single readings can be large; an effect the other way counts as inactive or inconclusive.
# Legend:
# [1] = molecular target: Cytochrome P450 3A4 (Homo sapiens) (UniProt P08684); assay: qHTS Assay for Inhibitors and Substrates of Cytochrome P450 3A4 (AID 884); also: nearly all actives have a fitted effect of over 50% in size; also: potency is read from the fitted curve at half-maximal effect
# In short: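 Luminescent readout of luciferin produced by CYP3A4 (20 nM) dealkylation of Luciferin-PPXE, 25 uM (its KM). NADPH-driven reaction ran 60 min at RT after 10 min compound preincubation; data scaled to 57 uM ketoconazole as 100% inhibition.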
# [2] = molecular target: Cytochrome P450 3A4 (Homo sapiens) (UniProt P08684); assay: qHTS Assay for Activators of Cytochrome P450 3A4 (AID 885); also: nearly all actives have a fitted effect of over 65% in size
# In short: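 CYP3A4 activity: Luciferin-PPXE O-dealkylation, 25uM substrate, 200mM KPO4, RT throughout. Read-out is luciferase luminescence; higher values reflect activation.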
# [3] = Confirmation and Secondary Assay for Modulators of Hemoglobin Beta Chain Splicing at IVS2 654 locus (AID 910);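 also: HeLa cells stably carrying EGFP split by mutant beta-globin IVS2-654 intron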
# In short: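 HeLa cells stably expressing EGFP interrupted by β-globin IVS2-654 intron, seeded overnight in Opti-MEM/2% FCS, then treated 2 days at 37 °C. Restored splicing read as total peak GFP intensity per well by laser scanning cytometry (488 nm excitation, 500–520 nm emission); 500 nM antisense PNA as control.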
# [4] = molecular target: Ubiquitin carboxyl-terminal hydrolase 1 (Homo sapiens) (UniProt O94782); assay: Inhibitors of USP1/UAF1: Pilot qHTS (AID 504865); also: nearly all actives have a fitted effect of over 35% in size; also: potency is read from the fitted curve at half-maximal effect;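 as to activity change, negative = inhibition: rhodamine fluorescence freed from ubiquitin-rhodamine substrate followed over time; top concentration of the series differs between compounds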
# In short: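 USP1/UAF1 complex (1nM) preincubated with compound 15 min at room temperature, then Ub-Rho substrate (150nM final) added. Fluorescence read kinetically at 480/540 nm, 6 reads every 60 seconds. Buffer: 50mM HEPES pH 7.8, 0.5mM EDTA, 0.1 mg/ml BSA, 1mM TCEP, 0.01% Tween-20.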
# Furin (Homo sapiens) = Furin (Homo sapiens) (UniProt P09958); assay: Furin counterscreen qHTS for Zika virus inhibitors (AID 1347149); also: nearly all actives have a fitted effect of over 70% in size; also: potency is read from the fitted curve at half-maximal effect;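 as to activity change, negative = inhibition: purified recombinant full-length human furin enzyme at 5 nM; fluorescence gain from furin cutting a BOC-RVRR-AMC peptide substrate over 15 min; top concentration of the series differs between compounds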
# In short: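 Counterscreen measures cleavage of 2 microM BOC-RVRR-AMC, below its ~15 microM Km, by 5 nM full-length human furin at pH 7.0 after a 15-min compound preincubation. Inhibition derives from the 15-min fluorescence increase at 37C.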
# [5] = ZIKV-mCherry secondary qHTS for Zika virus inhibitors (AID 1347158); also: top concentration of the series differs between compounds
# In short: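 Compounds were tested in Vero monkey kidney cells infected with recombinant mCherry-expressing Zika virus at MOI 1 for 48-72 h at 37 °C. Fixed cells were nuclear-stained and imaged, and infection rate was taken as the fraction of mCherry-positive cells.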
# [6] = Confirmatory screen NINDS Rhodamine qHTS for Zika virus inhibitors (AID 1347161); also: nearly all actives have a fitted effect of over 60% in size; also: potency is read from the fitted curve at half-maximal effect;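 as to activity change, negative = inhibition: purified Zika NS2B-NS3 protease with linked NS2B cofactor domain and Rhodamine110 peptide substrate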
# In short: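 Single-chain NS2B-NS3 protease, 25 nM, pH 8.0; compounds preincubated 15 min. Activity: Rhodamine110 release from 1.5 microM substrate over 15 min, room temperature, data fitted to 4-parameter Hill.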
# [7] = test system: Zika virus NS2B-NS3 protease (linked); assay: 384 well plate NINDS AMC confirmatory qHTS for Zika virus inhibitors (AID 1347163); also: nearly all actives have a fitted effect of over 50% in size; also: potency is read from the fitted curve at half-maximal effect;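 as to activity change, negative = inhibition: linked protease at 5 30 or 60 nM final depending on run; fluorescence of AMC released from Ac-VKTGKR-AMC peptide cleaved by the protease; top concentration of the series differs between compounds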
# In short: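 Fluorescence at 355/460 nm was read after 25 minutes of cleavage of 30 microM Ac-VKTGKR-AMC at room temperature, in the dark. Before substrate addition, compounds (up to 1 mM final) sat ~15 minutes with 5, 30 or 60 nM linked protease. Signals were normalized to no-enzyme and no-inhibitor wells.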
# [8] = Tertiary RLuc qRT-PCR qHTS assay for Zika virus inhibitors (AID 1347169); also: top concentration of the series differs between compounds; nearly all actives have a fitted effect of over 55% in size
# In short: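 Vero cells (1,000 per well) plated overnight at 37 degrees C, treated with compound in DMSO, then infected with recombinant ZIKV-RLuc (Cambodian) at MOI 1-2 for 48-72 hrs. Live-cell Renilla luciferase substrate added; luminescence read after 1-1.5 hrs.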
# [9] = test system: Zika virus NS2B-NS3 protease (linked construct); assay: 384 well plate NINDS Rhodamine confirmatory qHTS for Zika virus inhibitors (AID 1347164);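 also: fluorescence from protease cleavage of Ac-LKRR-rhodamine 110 substrate; potency is read from the fitted curve at half-maximal effect; nearly all actives have a fitted effect of over 65% in size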
# In short: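 Linked protease at a final 5 nM, 30 nM or 60 nM was preincubated ~15 min with compounds, then given 10 microM Ac-LKRR-Rhodamine 110. Fluorescence (ex 485/em 538 nm) after 25 min in the dark at room temperature.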
# [10] = Confirmation and Secondary Assay for Modulators of Hemoglobin Beta Chain Splicing at IVS2 705 locus (AID 930);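 also: HeLa cells stably expressing the EGFP-705 splicing reporter; GFP fluorescence per well restored by corrected splicing of the IVS2-705 intron in EGFP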
# In short: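 HeLa IVS2-705 EGFP reporter cells, 500/well, compound 2 d at 37C; correct splicing yields fluorescent EGFP. Control: 500 nM antisense PNA. Read-out: total peak GFP intensity.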
# [11] = qHTS Assay for Lipid Storage Modulators (AID 1519; calls by dose curve); conditions: Drosophila S3 cells, BODIPY lipid droplet/cell ratio, laser cytometry, cells loaded with oleic acid
# In short: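 Cells seeded at 5,000 per well were treated with compounds over a concentration series and loaded with oleic acid (400 uM, as added). Lipid droplet fluorescence (488 nm excitation, 500-530 nm channel) was read by laser-scanning cytometry and normalized to 20 uM Triacsin C.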
# [12] = molecular target: Rap guanine nucleotide exchange factor 3 (Homo sapiens) (UniProt O95398); assay: Confirmatory qHTS for antagonist of cAMP-regulated guanine nucleotide exchange factor 3 (EPAC1) (AID 1645880); also: nearly all actives have a fitted effect of over 55% in size
# In short: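 Released BODIPY-GDP fluoresces less than Rap1-bound BODIPY-GDP; the signal is followed at 480/540 nm at 5-min intervals over 30 min, after 5 min at room temperature. Reactions contain 100 nM EPAC1, 250 nM RAP1B-BODIPY-GDP and 50 uM GDP; results are normalized to ATA and DMSO.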
# [13] = molecular target: Rap guanine nucleotide exchange factor 3 (Homo sapiens) (UniProt O95398); assay: Confirmatory qHTS for agonist of cAMP-regulated guanine nucleotide exchange factor 3 (EPAC1) (AID 1645881);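 also: EPAC1 catalysed release of BODIPY-GDP from Rap1B seen as fluorescence loss; nearly all actives have a fitted effect of over 75% in size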
# [14] = molecular target: Rap guanine nucleotide exchange factor 4 (Homo sapiens) (UniProt Q8WZA2); assay: Confirmatory qHTS for agonist of cAMP-regulated guanine nucleotide exchange factor 4 (EPAC2) (AID 1645884);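 also: nucleotide exchange releases bodipy-GDP from Rap1 and this lowers its fluorescence; nearly all actives have a fitted effect of over 65% in size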
# [15] = molecular target: Rap guanine nucleotide exchange factor 4 (Homo sapiens) (UniProt Q8WZA2); assay: Confirmatory qHTS for antagonist of cAMP-regulated guanine nucleotide exchange factor 4 (EPAC2) (AID 1645885); also: nearly all actives have a fitted effect of over 25% in size
# [16] = molecular target: Rap guanine nucleotide exchange factor 3 (Homo sapiens) (UniProt O95398); assay: Counterscreen qHTS for antagonist of cAMP-regulated guanine nucleotide exchange factor 3 (EPAC1) (AID 1645888)
# In short: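 Rap1B–BODIPY-GDP (250 nM) with 50 uM GDP; compounds pin-transferred to 9.74 nM–152 uM final (activator) or from 7.32 nM upwards (inhibitor). Fluorescence Ex/Em 480/540 nm read at 5 and 30 min, then after adding cAMP or buffer, at room temperature.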
# [17] = molecular target: Cytochrome P450 2C9 (Homo sapiens) (UniProt P11712); assay: Cytochrome P450 family 2 subfamily C member 9 (CYP2C9) small molecule antagonists: luciferase biochemical (cell-free) qHTS assay (AID 1645842; active = well fitted curve in the direction sought with a large enough effect in the repeat runs; an effect the other way counts as inactive or inconclusive; also: potency is read from the fitted curve at half-maximal effect; nearly all actives have a fitted effect of over 55% in size)
# In short: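 P450-Glo CYP2C9 system: proluciferin substrate with enzyme in mix containing 0.4% BSA, 10 min at room temperature, then NADPH regeneration solution added and incubated 1 h at 37C. Detection reagent stopped reaction; luminescence read after 20 min as RLU.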
# [18] = test system: Zika virus NS2B-NS3 protease (linked construct); assay: Confirmatory screen NINDS AMC qHTS for Zika virus inhibitors (AID 1347152);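 also: AMC fluorescence gain from cleaved Bz-Nle-KRR-AMC substrate over 15 min; top concentration of the series differs between compounds; nearly all actives have a fitted effect of over 70% in size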
# In short: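 Purified NS2B-NS3 protease with NS2B hydrophilic domain linked to NS3 protease domain by flexible linker, 1 nM final in 10 mM Tris-HCl pH 8.0, 0.01% Tween 20. Compounds preincubated 15 min, room temperature; Bz-Nle-KRR-AMC 10 microM (Km 18.3 µM); 15-min fluorescence change, 4-parameter Hill fit.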
# [19] = test system: Zika virus NS2B-NS3 protease (unlinked complex); assay: Confirmatory screen GU AMC qHTS for Zika virus inhibitors (AID 1347153); also: nearly all actives have a fitted effect of over 70% in size
# In short: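 Noncovalent NS2B hydrophilic domain/NS3 protease complex (25 nM) in 10 mM Tris-HCl pH 8.0, 0.01% Tween 20 was preincubated 15 min at room temperature with compounds. Then 10 µM AMC substrate (Km 18.3 µM) was added; fluorescence was read over 15 min and fitted to a 4-parameter Hill equation.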
# Cytochrome P450 3A4 (Homo sapiens), sequence (P08684 whole entry, looked up): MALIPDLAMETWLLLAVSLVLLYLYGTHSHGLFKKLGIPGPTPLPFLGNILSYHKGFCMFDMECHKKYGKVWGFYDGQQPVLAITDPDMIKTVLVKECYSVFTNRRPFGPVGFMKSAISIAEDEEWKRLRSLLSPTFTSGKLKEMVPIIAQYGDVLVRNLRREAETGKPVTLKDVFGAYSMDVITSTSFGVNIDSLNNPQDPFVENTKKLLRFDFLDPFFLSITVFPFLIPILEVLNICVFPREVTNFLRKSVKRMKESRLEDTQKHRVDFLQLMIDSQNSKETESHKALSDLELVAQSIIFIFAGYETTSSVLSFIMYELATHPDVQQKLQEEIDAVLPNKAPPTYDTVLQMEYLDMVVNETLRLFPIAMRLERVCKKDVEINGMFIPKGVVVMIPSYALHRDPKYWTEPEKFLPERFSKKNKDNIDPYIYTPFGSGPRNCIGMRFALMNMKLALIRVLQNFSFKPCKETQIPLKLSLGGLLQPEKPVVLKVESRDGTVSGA
# Rap guanine nucleotide exchange factor 3 (Homo sapiens), sequence (O95398 whole entry, looked up): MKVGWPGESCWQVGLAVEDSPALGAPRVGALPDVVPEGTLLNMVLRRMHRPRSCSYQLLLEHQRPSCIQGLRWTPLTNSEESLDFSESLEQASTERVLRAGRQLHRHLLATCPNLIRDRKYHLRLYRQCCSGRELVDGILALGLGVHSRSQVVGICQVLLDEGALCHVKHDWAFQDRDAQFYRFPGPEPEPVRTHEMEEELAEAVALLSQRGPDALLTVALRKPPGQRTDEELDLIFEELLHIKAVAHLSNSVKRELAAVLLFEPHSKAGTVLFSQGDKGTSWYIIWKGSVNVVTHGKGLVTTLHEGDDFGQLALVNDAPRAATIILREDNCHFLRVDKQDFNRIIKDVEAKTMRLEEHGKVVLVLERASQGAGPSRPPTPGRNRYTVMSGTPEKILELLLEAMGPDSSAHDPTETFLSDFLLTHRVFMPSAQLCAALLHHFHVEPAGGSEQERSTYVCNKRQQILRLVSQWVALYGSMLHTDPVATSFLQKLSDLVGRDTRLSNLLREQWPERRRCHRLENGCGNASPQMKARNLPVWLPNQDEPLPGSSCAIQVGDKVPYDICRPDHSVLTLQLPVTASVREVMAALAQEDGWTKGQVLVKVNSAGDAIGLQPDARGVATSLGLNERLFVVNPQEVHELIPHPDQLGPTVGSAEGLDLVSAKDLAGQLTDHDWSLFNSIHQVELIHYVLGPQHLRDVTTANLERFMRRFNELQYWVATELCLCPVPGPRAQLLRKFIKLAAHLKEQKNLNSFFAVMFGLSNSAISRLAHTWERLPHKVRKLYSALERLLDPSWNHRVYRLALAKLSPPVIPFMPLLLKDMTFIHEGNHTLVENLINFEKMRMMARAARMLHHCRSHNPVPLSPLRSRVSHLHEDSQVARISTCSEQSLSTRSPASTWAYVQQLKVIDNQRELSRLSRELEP
# Furin (Homo sapiens), sequence (P09958 whole entry, looked up): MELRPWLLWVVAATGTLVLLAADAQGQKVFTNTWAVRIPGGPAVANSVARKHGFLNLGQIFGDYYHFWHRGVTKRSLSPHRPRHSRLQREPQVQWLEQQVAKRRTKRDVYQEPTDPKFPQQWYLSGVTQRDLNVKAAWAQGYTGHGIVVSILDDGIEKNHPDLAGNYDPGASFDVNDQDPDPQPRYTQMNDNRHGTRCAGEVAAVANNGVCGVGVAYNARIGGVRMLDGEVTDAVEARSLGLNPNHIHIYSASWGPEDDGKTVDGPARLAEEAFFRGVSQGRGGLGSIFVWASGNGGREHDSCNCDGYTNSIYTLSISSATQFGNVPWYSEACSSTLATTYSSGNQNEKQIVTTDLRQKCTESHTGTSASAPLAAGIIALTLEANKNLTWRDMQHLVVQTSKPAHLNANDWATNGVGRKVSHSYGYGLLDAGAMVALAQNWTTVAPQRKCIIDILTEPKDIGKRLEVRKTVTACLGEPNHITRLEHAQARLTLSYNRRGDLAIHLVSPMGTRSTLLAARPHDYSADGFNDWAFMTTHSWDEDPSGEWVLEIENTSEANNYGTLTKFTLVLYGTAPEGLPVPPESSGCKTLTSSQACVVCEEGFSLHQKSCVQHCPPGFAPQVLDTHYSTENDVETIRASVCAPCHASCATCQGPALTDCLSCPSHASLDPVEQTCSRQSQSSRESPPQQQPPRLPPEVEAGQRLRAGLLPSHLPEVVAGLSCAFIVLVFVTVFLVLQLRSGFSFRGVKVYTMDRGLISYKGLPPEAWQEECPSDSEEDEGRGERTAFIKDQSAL
# Ubiquitin carboxyl-terminal hydrolase 1 (Homo sapiens), sequence (O94782 whole entry, looked up): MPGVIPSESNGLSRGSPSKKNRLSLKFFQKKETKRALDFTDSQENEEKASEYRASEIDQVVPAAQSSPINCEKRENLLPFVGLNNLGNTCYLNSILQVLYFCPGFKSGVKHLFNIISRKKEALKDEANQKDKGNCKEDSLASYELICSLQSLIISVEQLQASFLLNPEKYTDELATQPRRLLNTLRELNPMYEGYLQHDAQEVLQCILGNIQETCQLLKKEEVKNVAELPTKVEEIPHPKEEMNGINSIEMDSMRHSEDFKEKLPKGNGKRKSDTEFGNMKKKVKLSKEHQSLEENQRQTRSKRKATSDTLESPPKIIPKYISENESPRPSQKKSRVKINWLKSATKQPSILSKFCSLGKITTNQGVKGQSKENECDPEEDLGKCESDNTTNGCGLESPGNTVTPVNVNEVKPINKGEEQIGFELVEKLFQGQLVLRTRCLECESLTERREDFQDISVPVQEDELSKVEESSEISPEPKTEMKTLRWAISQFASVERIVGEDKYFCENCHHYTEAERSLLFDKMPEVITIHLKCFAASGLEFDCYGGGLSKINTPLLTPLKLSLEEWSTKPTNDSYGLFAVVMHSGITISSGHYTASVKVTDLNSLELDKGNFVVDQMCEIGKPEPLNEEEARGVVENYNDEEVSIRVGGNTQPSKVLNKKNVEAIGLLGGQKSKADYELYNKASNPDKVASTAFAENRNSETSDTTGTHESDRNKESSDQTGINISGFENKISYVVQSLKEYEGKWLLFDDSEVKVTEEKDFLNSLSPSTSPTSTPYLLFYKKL
# Rap guanine nucleotide exchange factor 4 (Homo sapiens), sequence (Q8WZA2 whole entry, looked up): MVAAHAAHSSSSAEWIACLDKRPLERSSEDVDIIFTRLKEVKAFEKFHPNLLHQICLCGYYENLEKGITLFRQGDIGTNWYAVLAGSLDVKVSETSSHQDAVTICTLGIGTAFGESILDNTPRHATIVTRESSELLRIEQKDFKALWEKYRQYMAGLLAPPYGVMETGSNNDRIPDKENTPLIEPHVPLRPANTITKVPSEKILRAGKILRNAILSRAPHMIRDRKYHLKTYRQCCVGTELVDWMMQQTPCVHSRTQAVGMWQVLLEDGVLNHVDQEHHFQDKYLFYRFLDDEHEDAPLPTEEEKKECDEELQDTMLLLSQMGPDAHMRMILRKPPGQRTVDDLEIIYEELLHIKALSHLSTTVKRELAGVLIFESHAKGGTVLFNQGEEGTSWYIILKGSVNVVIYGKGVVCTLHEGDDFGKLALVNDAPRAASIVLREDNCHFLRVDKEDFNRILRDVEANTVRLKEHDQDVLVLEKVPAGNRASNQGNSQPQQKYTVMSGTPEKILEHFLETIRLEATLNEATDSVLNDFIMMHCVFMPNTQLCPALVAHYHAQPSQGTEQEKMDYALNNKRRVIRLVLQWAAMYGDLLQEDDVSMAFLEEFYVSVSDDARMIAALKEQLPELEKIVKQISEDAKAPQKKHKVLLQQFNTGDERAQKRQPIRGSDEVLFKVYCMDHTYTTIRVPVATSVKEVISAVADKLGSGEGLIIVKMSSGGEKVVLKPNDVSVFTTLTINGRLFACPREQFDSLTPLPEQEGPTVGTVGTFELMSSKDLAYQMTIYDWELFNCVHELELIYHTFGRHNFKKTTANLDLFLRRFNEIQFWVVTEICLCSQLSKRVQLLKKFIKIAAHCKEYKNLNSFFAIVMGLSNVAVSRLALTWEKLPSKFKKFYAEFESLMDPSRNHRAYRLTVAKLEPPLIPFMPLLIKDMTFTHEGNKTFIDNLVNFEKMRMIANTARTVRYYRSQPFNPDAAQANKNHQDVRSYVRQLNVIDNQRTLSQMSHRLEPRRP
# Cytochrome P450 2C9 (Homo sapiens), sequence (P11712 whole entry, looked up): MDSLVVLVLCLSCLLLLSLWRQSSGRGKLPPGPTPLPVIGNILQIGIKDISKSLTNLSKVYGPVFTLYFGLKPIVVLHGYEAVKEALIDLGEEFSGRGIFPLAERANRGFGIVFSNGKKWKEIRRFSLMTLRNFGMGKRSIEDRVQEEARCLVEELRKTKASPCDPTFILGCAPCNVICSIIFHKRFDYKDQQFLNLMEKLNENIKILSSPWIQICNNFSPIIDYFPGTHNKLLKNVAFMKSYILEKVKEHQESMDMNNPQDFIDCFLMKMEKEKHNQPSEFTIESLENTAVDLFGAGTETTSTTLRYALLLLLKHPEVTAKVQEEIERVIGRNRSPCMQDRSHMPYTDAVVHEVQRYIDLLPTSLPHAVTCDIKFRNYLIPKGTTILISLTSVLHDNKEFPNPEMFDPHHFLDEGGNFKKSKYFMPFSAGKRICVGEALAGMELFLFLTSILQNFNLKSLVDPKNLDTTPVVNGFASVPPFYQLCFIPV
compound,measurement,setting,value
O=c1cc(-c2cc(O)c(O)c(O)c2)oc2cc(O)cc(O)c12,Potency,[1],20 µM (active)
same,Potency,[2],inactive
same,outcome,[3],inactive
same,Potency,[4],35.5 µM (active)
same,Potency,Furin (Homo sapiens),inactive
same,Potency,[5],inactive
same,Potency,[6],31.6 µM (active)
same,Potency,[7],63.1 µM (active)
same,Potency,[8],inactive
O=c1oc2ccc3ccccc3c2cc1-c1nnc(Nc2cc(C(F)(F)F)ccc2Cl)s1,Potency,Furin (Homo sapiens),inactive
same,Potency,[6],inactive
same,Potency,[8],inactive
COC(=O)c1ccc(NC(=O)CSc2ncc3c(n2)-c2cc(Cl)ccc2N(Cc2ccccc2)S3(=O)=O)cc1,Potency,Furin (Homo sapiens),83.5 µM (active)
same,Potency,[5],inactive
same,Potency,[7],inactive
O=C(OCc1cccc(C(F)(F)F)c1)c1ccc(-c2nnn(Cc3ccc(F)cc3)n2)cc1,Potency,Furin (Homo sapiens),inactive
same,Potency,[6],inactive
same,Potency,[8],inactive
O=C(CNC(=O)c1ccccc1)OC(C(=O)Nc1cc(C(F)(F)F)ccc1Cl)c1ccccc1 (stereo unspecified),Potency,Furin (Homo sapiens),inactive
same,Potency,[6],inactive
same,Potency,[8],inactive
O=C(Nc1ccc(C(=O)OCc2cc(=O)n3c4c(sc3n2)CCCC4)cc1)c1ccc(F)cc1,Potency,Furin (Homo sapiens),66.3 µM (active)
same,Potency,[5],inactive
same,Potency,[7],inactive
same,Potency,[8],inactive
COc1ccccc1C(=O)Nc1ccc(C(=O)OCc2cc(=O)n3c4c(sc3n2)CCCC4)cc1,Potency,Furin (Homo sapiens),7.44 µM (active)
same,Potency,[5],inactive
same,Potency,[8],inactive
COCCOC(=O)c1c(C)n(S(=O)(=O)c2ccc(C)cc2)c2ccc(NS(=O)(=O)c3ccc(C)cc3)cc12,Potency,Furin (Homo sapiens),inactive
same,Potency,[6],inactive
same,Potency,[8],inactive
O=C(O)COc1ccccc1C1Nc2ccccc2-c2nnc(SCc3ccc(Cl)cc3)nc2O1 (stereo unspecified),Potency,Furin (Homo sapiens),inactive
same,Potency,[5],inactive
same,Potency,[7],316 µM (active)
same,Potency,[9],224 µM (active)
same,Potency,[8],inactive
Cc1ccc(OCC(=O)Nc2ccc(C(=O)OCc3cc(=O)n4nc(C5CC5)sc4n3)cc2)cc1,Potency,Furin (Homo sapiens),inactive
same,Potency,[8],inactive
O=C(O)Cc1cc(I)c(Oc2cc(I)c(O)c(I)c2)c(I)c1,Potency,[1],inactive
same,outcome,[3],inactive
same,outcome,[10],inactive
same,"activity change, negative = inhibition",[11]; at 57.5 µM (top of the series),3.04% (inactive)
same,max response,[11]; measured here: cell count channel max response,12.2%
same,max response,[11]; measured here: lipid channel max response,14.7%
same,Potency,[4],inactive
same,Potency,Furin (Homo sapiens),inactive
same,Potency,[8],inactive
Cc1cccc(OCC(=O)Nc2ccc(C(=O)OCc3cc(=O)n4nc(C5CC5)sc4n3)cc2)c1,Potency,Furin (Homo sapiens),inactive
same,Potency,[8],inactive
O=C(Nc1ccc(C(=O)OCc2cc(=O)n3c4c(sc3n2)CCCC4)cc1)c1ccccc1,Potency,Furin (Homo sapiens),41.8 µM (active)
same,Potency,[8],inactive
CCOC(=O)c1ccc(NC(=O)CSc2nc(-c3ccc(OC)cc3)cc(C(F)(F)F)c2C#N)cc1,Potency,Furin (Homo sapiens),inactive
same,Potency,[12],inactive
same,outcome,[13],inactive
same,outcome,[14],inactive
same,Potency,[15],inactive
same,outcome,[16],inactive
COc1ccc(Nc2nnc(-c3ccc(C)c(S(=O)(=O)NCc4nc5ccccc5[nH]4)c3)c3ccccc23)cc1,Potency,Furin (Homo sapiens),inactive
same,Potency,[17],7.56 µM (active)
O=C(Nc1ccc(Oc2ccccc2)cc1)O[C@@H]1CO[C@H]2[C@@H]1OC[C@@H]2n1nnnc1-c1ccc(-c2ccccc2)cc1,Potency,[18],inactive
same,Potency,[19],inactive
same,Potency,[8],inactive
O=c1oc2ccc3ccccc3c2cc1-c1nnc(Nc2cccc(C(F)(F)F)c2)s1,Potency,Furin (Homo sapiens),inactive
same,Potency,[8],inactive
COc1ccc(S(=O)(=O)c2c(O)c(C)cc(NS(=O)(=O)c3ccc(Cl)cc3)c2C(C)C)cc1,Potency,Furin (Homo sapiens),inactive
same,Potency,[8],inactive
